# Screens as filed in PubChem BioAssay.
# TRb-SRC2 inh: inhibitors of human thyroid hormone receptor beta-SRC2 interaction; TRbeta-SRC2 peptide binding, fluorescence polarization; receptor liganded with 1 µM T3; Potency, µM (highest dose often 106 µM), inactives show at the highest dose activity change, negative = inhibition, actives largely listed as inhibitors; 280,000 compounds, 0.065% hits;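 note: plate controls were bound peptide for no effect and peptide without receptor for full effect; nearly all actives have a fitted effect of over 50% in size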
# Target sequence (P10828 whole entry, looked up): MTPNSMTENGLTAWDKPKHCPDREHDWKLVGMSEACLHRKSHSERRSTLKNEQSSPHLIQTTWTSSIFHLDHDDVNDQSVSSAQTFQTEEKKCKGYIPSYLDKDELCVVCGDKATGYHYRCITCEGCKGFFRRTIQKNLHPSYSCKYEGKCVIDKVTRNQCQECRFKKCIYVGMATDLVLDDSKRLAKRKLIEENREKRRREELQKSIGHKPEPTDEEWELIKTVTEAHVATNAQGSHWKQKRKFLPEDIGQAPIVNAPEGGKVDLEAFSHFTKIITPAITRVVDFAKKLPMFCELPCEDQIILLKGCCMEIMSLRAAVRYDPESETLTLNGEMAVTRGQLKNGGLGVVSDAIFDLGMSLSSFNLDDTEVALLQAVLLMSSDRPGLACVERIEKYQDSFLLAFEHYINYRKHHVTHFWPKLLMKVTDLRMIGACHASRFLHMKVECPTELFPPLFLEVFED
#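 Each compound concentration gave % activity, normalized to unbound and bound Texas Red SRC2 controls, from polarization read after 5 hr ambient incubation with T3-loaded human TRb LBD.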
# Tau fibril ThT: tau fibrillization inhibition (ThT binding); recombinant tau K18 P301L, heparin-induced fibrillization, ThT fluorescence; Potency, µM (top dose mostly 57.4 µM), for the others: top-dose activity, negative = inhibition, most hits filed as inhibitors; 270,000 compounds, 2.1% hits; P10636; note: nearly all actives have a fitted effect of over 55% in size
# Target sequence (P10636 561-689 P618L limits assumed): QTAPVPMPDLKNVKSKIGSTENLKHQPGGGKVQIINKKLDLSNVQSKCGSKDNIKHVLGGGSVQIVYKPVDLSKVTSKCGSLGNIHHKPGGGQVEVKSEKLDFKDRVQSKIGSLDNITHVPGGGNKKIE
#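 Tau K18 P301L fragment (15 uM unlabeled plus 0.24 uM Alexa 594-labeled) in 100 mM sodium acetate pH 7 with compound, fibrillization induced by 20 uM heparin for 6 hr at 37 C. Thioflavin T (30 uM) added, fluorescence read after 1 hr (ex 450, em 510 nm).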
# Tau fibril FP: tau fibrillization inhibition (FP); P10636; K18 P301L tau heparin fibrillization, Alexa594 FP, 6 h; Potency, µM (titrated, usually from 57.7 µM), without a hit: top-dose activity, negative = inhibition, most hits filed as inhibitors; 280,000 compounds, 0.39% hits; note: nearly all actives have a fitted effect of over 55% in size
#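 Heparin (20 uM) drove fibril formation of recombinant tau K18 P301L, 15 uM unlabeled with 0.24 uM Alexa 594 label, for 6 hr at 37 C in 100 mM sodium acetate pH 7. Fluorescence polarization (555/632 nm) read 1 hr after 30 uM ThT.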
# Tau fluor cs: counter-screen for tau fibril formation inhibitors. Potency, µM (titrated, usually from 57.7 µM), for the others: at the highest dose activity change, negative = decrease. 280,000 compounds, 0.93% hits. AID 1463. tau K18 P301L (four-repeat tau fragment) Alexa594 fluorescence, heparin fibrillization; note: nearly all actives have a fitted effect of over 55% in size
#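 Human K18 P301L tau (15 uM unlabeled plus 0.24 uM Alexa 594-labeled, final) in 100 mM sodium acetate pH 7 was mixed with compound and 20 uM heparin and incubated 6 hr at 37 C.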
# TR SRC2 fluor cs: alters Texas Red total fluorescence, flagging assay interference; TRb/SRC2 Texas Red total fluorescence interference; Potency, µM (top dose mostly 106 µM), for inactives: top-dose fluorescence change, negative = quenching; 280,000 compounds, 0.29% hits; AID 1479; active = well fitted curve in either direction with a large enough effect; inconclusive = small, poorly fitted or top-dose-only effect
#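 Human TRb ligand-binding domain at 0.6 uM with 20 nM Texas Red SRC2 peptide in Tris buffer containing 1 uM T3 and 5% DMSO, incubated with compound 5 h at ambient temperature. Total fluorescence (555/632 nm) calculated as parallel + 2 × perpendicular.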
# * hit, by the source's call; ? = inconclusive; / = no result given; [ ] = another dose, or the depositor's remark. An excerpt weighted towards active compounds, which were near 3.1% of everything screened. Unless noted, calls come from the whole dose curve; as a rule, active = well fitted curve in the direction sought with a large enough effect; inconclusive = small, poorly fitted or top-dose-only effect, or another doubt; inactive = no such curve, though single readings can be large; an effect the other way counts as inactive or inconclusive. Unless noted, % is set by controls: 0 for no effect and ±100 for the full control effect; potency is the fitted concentration of half-maximal effect.
SMILES,TRb-SRC2 inh,Tau fibril ThT,Tau fibril FP,Tau fluor cs,TR SRC2 fluor cs
Cc1ccc(NCc2ccccc2O)cc1,-14.3%,-16.8%,18.1%,?,0.5%
CCOc1ccc(NS(=O)(=O)c2ccc3[nH]cc(C(=O)NC(C)CC)c(=O)c3c2)cc1 (stereo unspecified),-10.2%,-6.6%,0.3%,-8.0%,0.9%
O=C(O)CCNc1cc2ccccc2cc1C(=O)O,-3.7%,15.8µM*,?,-25.4%,-2.3%
COc1ccc2c(c1OC)C(=O)N1c3ccccc3N=C(c3ccc([N+](=O)[O-])cc3)CC21 (stereo unspecified),-11.7%,20µM*,?,-26.3%,-67.4%
Cc1onc(-c2ccccc2Cl)c1C(=O)N1CCOC12CCCCC2,-0.9%,-1.3%,4.3%,-0.9%,2.2%
O=C(Nc1cc(Cl)cc(Cl)c1)c1ccc(F)c(S(=O)(=O)NC2CCCCC2)c1,-0.7%,4.9%,7.08µM*,?,-0.2%
O=c1c2nncn2ccn1-c1ccc(F)c(F)c1,-7.3%,-15.3%,-2.5%,-16.9%,5.0%
O=C(NC1CCCCC1)C(c1cccnc1)N(C(=O)c1ccc(Cl)nc1)C1CCCCC1 (stereo unspecified),0.2%,-5.0%,1.8%,-4.4%,0.1%
CC(C)=NNc1nc(-c2ccccc2)cs1,6.0%,0.8%,-3.3%,9.5%,-1.4%
Cc1ccc(NC(=O)Cn2c(=O)ccc3cc(S(=O)(=O)N4CCC(C)CC4)ccc32)cc1C,-5.8%,13.6%,-5.2%,-18.2%,0.0%
CCCN1CCCc2cc(CN)ccc21,-9.0%,25.1µM*,-16.8%,?,9.1%
Cc1ccccc1-n1c(C)nnc1SCc1cc(=O)oc2ccc3ccccc3c12,4.5%,-7.6%,-10.7%,-3.3%,1.3%
CSc1nc2ccc(Cl)cc2[nH]1,2.2%,-3.3%,-6.8%,-2.6%,-0.4%
Oc1ccc(NCc2cccc(OCc3ccccc3)c2)cc1,31.6µM*,28.2µM*,?,?,-8.5%
CCc1cnc2c(c1SCC(=O)Nc1ccc(OC)c(OC)c1)c(=O)n(C)c(=O)n2C,2.4%,0.6%,-3.7%,1.7%,-1.3%
CC1=CC(C)(C)Nc2ccc(OS(=O)(=O)c3ccc(C)cc3)cc21,-14.5%,8.91µM*,?,5.01µM*[quencher],1.7%
CCCSCCCNC(=O)C1CCN(C(=O)c2cc3sccc3n2C)CC1,-8.8%,-18.8%,-4.4%,-23.9%,31.6µM*[quencher]
CCCCCCCC(=O)NNC(=O)Cc1ccccc1,-22.8%,3.6%,3.9%,5.1%,1.7%
N#CC1=C(N)NC(SCC(=O)O)=C(C#N)C12CCCC2,-11.6%,?,-3.4%,-13.0%,0.4%
Cc1ccc2[nH]c(O)c(N=NC(N)=S)c2c1,-2.4%,?,-2.4%,-10.2%,-11.3%
CCOc1ccc(NS(=O)(=O)c2ccc3[nH]cc(C(=O)NCc4ccco4)c(=O)c3c2)cc1,1.1%,10.5%,15.8µM*,?,0.1%
CCOC(=O)CNc1ccc2c(c1)OCO2,-21.7%,31.6µM*,?,-28.4%,-1.7%
CC(C)(C)c1ccc(NC(=O)c2ccsc2)cc1,1.6%,-23.6%,-7.9%,-30.0%,3.7%
CC(=O)Nc1ccc(-c2csc(N/N=C\c3ccncc3)n2)cc1,-3.4%,/,7.3%,?,-4.6%
CC(O)CNc1ccc(-c2nn(C)c(=O)c3ccccc23)cc1[N+](=O)[O-] (stereo unspecified),-2.3%,?,-0.1%,1.4%,-5.3%
SMILES,TRb-SRC2 inh,Tau fibril ThT,Tau fibril FP,Tau fluor cs,TR SRC2 fluor cs
Cc1cc(NC(=O)Cn2c(=O)oc3cc(S(=O)(=O)N4CCCC4)ccc32)ccc1Br,7.0%,8.8%,?,-14.3%,-7.0%
CCCCNc1nc2c(c(=O)n(Cc3ccc(Cl)c(Cl)c3)c(=O)n2C)n1C,-1.1%,?,?,11.2µM*[quencher],-1.4%
CN1C(=O)CSc2ccc(NC(=O)NCCC3=CCCCC3)cc21,4.3%,-26.8%,?,14.1µM*[quencher],-2.0%
O=C1C2=C(Nc3ccccc3SC2c2ccc(C(F)(F)F)cc2)c2ccccc21 (stereo unspecified),-1.4%,?,10µM*,2.82µM*[quencher],0.4%
NS(=O)(=O)c1ccc(N=Nc2c(O)ccc3ccccc23)cc1,-12.6%,1.12µM*,0.4%,-26.2%,-3.9%
CC1CCCN(c2ccc(/C=C(\C#N)c3nn(-c4ccccc4)c(N)c3C#N)cc2[N+](=O)[O-])C1 (stereo unspecified),-23.6%,14.1µM*,-4.4%,?,-7.3%
CN1C=CC(=C2C=CN(C)C=C2)C=C1,-2.7%,/,/,/,-25.0%
Cc1ccc(-n2nnnc2SC(C(=O)c2c[nH]c3ccccc23)c2ccccc2)cc1 (stereo unspecified),6.5%,17.1%,11.2µM*,?,-13.2%
COc1cccc(Oc2cn[nH]c2-c2ccc(OC)cc2O)c1,1.1%,-11.1%,-10.5%,14.1µM*[quencher],0.1%
Cc1ccc(NC(=O)CCn2cnc3ccccc3c2=O)cc1Cl,2.9%,1.1%,-11.2%,-0.1%,-0.2%
COc1ccc(C(=O)NCc2ccc3c(c2)CCO3)cc1,3.8%,-2.4%,10.3%,1.6%,-2.1%
COCCNC(=O)CN(C(=O)CCC(=O)Nc1ccccn1)c1ccc(F)c(Cl)c1,-0.6%,6.31µM*,6.7%,?,-5.2%
Cc1ccc(C2=NN=C(NC(=O)CSc3nnc4c5ccccc5n(C)c4n3)SC2)cc1,4.1%,2.82µM*,?,-21.8%,-4.9%
CCc1ccc2oc(-c3cc(NC(=O)c4cc(OC)c(OC)c(OC)c4)ccc3O)nc2c1,?,-11.2%,-1.3%,?,25.6%
COc1ccc(C(c2c(O)ccc3ccccc23)N2CCOCC2)c(OC)c1 (stereo unspecified),-1.0%,11.2µM*,-1.1%,-25.9%,-0.5%
CCCCOc1ccccc1Cn1c(=O)sc2ccccc21,5.0%,-2.8%,-4.1%,-13.2%,7.5%
O=C(Nc1nc2c(s1)CCCC2)Oc1ccccc1,-0.2%,-8.9%,-0.4%,1.5%,-8.3%
COC(=O)N1CC=CC1(C)C(=O)NCc1ccc(C)o1 (stereo unspecified),10.9%,22.4µM*,?,-19.2%,3.6%
CCn1c2ccccc2c2cc(NC(=O)COC(=O)c3cc(Cl)c(N)cc3OC)ccc21,-5.0%,?,3.5%,10µM*[quencher],-8.4%
CCn1nnc2cc(C(=O)Nc3ccc(OC)cc3)ccc21,-7.3%,?,0.0%,-11.7%,-0.4%
CC1(C)c2ccccc2N2CC(=O)NC21/C=C/c1ccco1 (stereo unspecified),-3.6%,?,?,?,11.5%
CCOC(=O)c1c(C(F)(F)C(F)(F)C(F)(F)C(F)(F)F)n[nH]c1C,10.0%,0.9%,14.1µM*,4.5%,-4.0%
Cc1ccc(/C=N/Nc2nc3ccccc3[nH]2)s1,3.1%,7.94µM*,?,?,-20.6%
